Reference: PubChem BioAssay (NCI)
This is part of a sample that, as a whole, favours compounds with a hit. Of some 83,000 tested, about 20% had one in any assay.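 Treatment: one concentration, 48 hours, 96-well format. Scoring: percent growth, with anything below 10 considered active.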 A number with no mark means an inactive call. The source made the active and inactive calls.

These molecules were tested on MDA-MB-435 melanoma (assay: NCI-60 one-dose screen, 48 h (100 = growth as untreated, 0 = no growth, -100 = all killed)). Settings: 10 µM unless noted.
Method: Growth inhibition of the MDA-MB-435 human Melanoma tumor cell line is measured as a screen for anti-cancer activity. Cells are grown in 96 well plates and exposed to the test compound for 48 hours. Compounds are tested at a single concentration, which is 10^-5 M for most compounds. The reported endpoint is percent growth (GI% or GIPRCNT), where numbers from 0 - 100% represent growth inhibition, and numbers from -100% - 0 represent cell death. For example, a value of 40 represents 60% growth inhibition. A value of 0 means no net growth occurred over the course of the experiment. A value of -40 indicates 40% of cells at the beginning of the experiment died by the end of the experiment. A value of -100 means all cells are dead at the end of the experiment.
NCI-60 Human Tumor Cell Lines Screen was performed using the standard one-dose NCI protocol, which is described in more detail at https://dtp.cancer.gov/discovery_development/nci-60/default.htm.
Compounds with GIPRCNT values below 10 were considered active. Activity score was based on GIPRCNT using the following formula: […]
Score is 0 for GIPRCNT values of 100 or above, 50 for GIPRCNT values of 0, and 100 for GIPRCNT values of -100.
Clc1cc(Cl)cc(Nc2ccc3cc(OCCCN4CCOCC4)ccc3n2)c1 showed a growth of 34.1%. In the case of C=C(C)[C@@H]1CC[C@]2(C(=O)NC3CCCCC3)CC[C@]3(C)[C@H](CC[C@@H]4[C@@]5(C)CCCNC(C)(C)[C@@H]5CC[C@]43C)[C@@H]12, the growth is reported as 6.98% (active). With COc1cc(C(=O)/C=C/c2c(-c3ccc(F)cc3)nc3sc(C)cn23)cc(OC)c1OC the growth was 3.64% (active). Work on O=c1[nH]ccc2nc(N3CCC(O)CC3)nc(Nc3ccc(N4CCOCC4)cc3)c12 yielded a growth of 40.6%. In the case of Cc1cc(NCc2cc(Nc3ccnc4cc(Cl)ccc34)ccc2F)nc(N2CCN(C)CC2)n1, the growth is reported as -96.7% (active). For CCOC(CN=Cc1cc(C)c2[nH]c3ccccc3c2c1C)OCC, the growth was 97.8%. COc1ccc(/C=c2\nc3n(-c4ccccc4)c4nc5c6c(sc5c(=N)n4n-3c2=O)CCCC6)cc1 showed a growth of 89.5%. With Cc1ccc2nc(C)c(-c3nnc(SCc4ccc(C#N)cc4)o3)n2c1 the growth was 101%. Molecule COc1ccc(N=C(c2ccccc2)C2C(=O)c3ccccc3C2=O)cc1 has a growth of 58.6%. CCN1C(=O)N(CC)C2Nn3c(s/c(=C4\C(=O)N(C)c5ccccc54)c3=O)=NC21 (stereo not given) was tested, and the growth was -59.6% (active). For O=c1cc(-c2ccc(Cl)cc2)[nH]c2ccccc12, the growth was 5.74% (active). Work on CC1CC(C(C)(C)C)C(=O)C(C(C)(C)C)C1 (stereo not given) yielded a growth of 103%. Molecule CCOC(=O)c1ccc(N2NC(=O)/C(=C/c3ccc([N+](=O)[O-])o3)C2=O)cc1 has a growth of 109%. Molecule CN(C)CCC=C1c2ccccc2C(C)(C)c2ccccc21 has a growth of 66.9%. COc1ccc(C(=O)/C=C/c2c(C(F)(F)F)nc3sccn23)cc1OC was tested, and the growth was 3.47% (active). With COc1ccc(NC(=O)CSc2nc(C)c(C(C)=O)n2-c2ccc(Cl)cc2)cc1 the growth was 89%. Work on Nc1ccc2c(c1)c(N)nn2C(=O)Nc1ccc(Cc2ccccc2)cc1 yielded a growth of 68.9%. COC(=O)[C@]12CC[C@@H](C)[C@H](C)[C@@H]1C1=CC[C@@H]3[C@@]4(C)C(C=O)=C[C@@](C)(COC(C)=O)[C@@H]4C(=O)C[C@@]3(C)[C@]1(C)CC2 gave a growth of 50.5%. COc1ccc2occ(C3=C(c4c[nH]c5ccccc45)C(=O)N(O)C3=O)c2c1 gave a growth of 96.3%. Work on Cc1cc(Cl)ccc1Nc1nc(C(F)(F)F)ccc1C(=O)N/N=C/c1ccc(N(C)C)cc1 yielded a growth of 43.7%. For COc1cccc(-c2nc3sccn3c2/C=C/C(=O)c2ccc(C(F)(F)F)cc2)c1, the growth was 73.3%. Molecule O=C(Nc1cccc(Cl)c1)c1cc(N=Nc2ccc([N+](=O)[O-])cc2Cl)ccc1O has a growth of 90.5%. For Oc1c(CN2CCCC2)cc(COCc2ccc(Br)cc2)c2cccnc12, the growth was 24.1%. In the case of NC(=N\N=C/c1ccccc1[N+](=O)[O-])/C(N)=N\N=C/c1ccccc1[N+](=O)[O-], the growth is reported as 101%. For C=C(C)[C@@H]1CC[C@]2(C(=O)NC3CCCCC3)CC[C@]3(C)[C@H](CC[C@@H]4[C@@]5(C)CCC(=O)C(C)(C)[C@@H]5CC[C@]43C)[C@@H]12, the growth was 93.6%. Work on Cc1ccc(C(=O)CSc2nc(-c3ccc(Br)cc3)c(C#N)c(=O)[nH]2)cc1 yielded a growth of 93.2%. Molecule CCn1c(C)nc2cc(C(N)=O)ccc21 has a growth of 131%. CCOC(=O)c1c(-c2ccc(Cl)cc2)c(C#N)c(=O)n(-c2ccccc2CC)c1N gave a growth of 106%. Molecule CC1=NOC(=O)/C1=C\c1ccc(O)cc1 has a growth of 102%. With COC(=O)c1c2c(c(C)[n+]([O-])c1C)C(=O)C(NCc1ccc(F)c(Cl)c1)=CC2=O the growth was -82.4% (active). Molecule COc1ccc(C(=O)Nn2c(NCC(=O)N3c4ccccc4Sc4ccccc43)nnc2-c2ccc(O)cc2)cc1 has a growth of 102%. Molecule C[n+]1cc2cc(C(N)=O)[nH]c3c(=N)c(Cl)c(N)c1c23 has a growth of 85.7%. With S=C(c1ccc2c(c1)OCO2)N1CCN(c2ccccc2Cl)CC1 the growth was 99.9%. In the case of CC(C)(C)n1cc(-c2ccnc(NCCCNS(=O)(=O)c3ccccc3)c2)c(-c2ccccc2)n1, the growth is reported as 82.1%. COc1ccc(/C=N/C2=C(C#N)C(c3ccc(OC)cc3)c3ccc4ccccc4c3O2)cc1 (stereo not given) was tested, and the growth was -10.9% (active). N=C1C(c2nc(-c3ccc(Br)cc3)cs2)=C(O)CN1Cc1cccnc1 gave a growth of 53.4%. For N#Cc1c(-c2ccccc2)cc(-c2ccc(Nc3nc(Nc4ccc(F)cc4)nc(Nc4ccc(F)cc4)n3)cc2)nc1N, the growth was 105%. Molecule COC(=O)CCC1=C(C)C2=NC1=CC1=NC(=CC3=NC(=Cc4[nH]c(/c(=C(/C)O)c4C)=C2)C(C(C)=O)=C3C)C(C)=C1CCC(=O)OC has a growth of 108%. For N/C(=N\c1nc2ccccc2s1)NC(=O)Nc1cccc(Cl)c1, the growth was 1.08% (active). Cn1ccc2c(c1=O)C(=O)c1nccc3c1c-2nc1ccccc13 was tested, and the growth was 76.4%.
